Screens from PubChem.
A selection: hits, their analogues and other compounds. The true share with any hit is near 8%.
MCF10A rereplic – A quantitative high throughput screen for small molecules that induce DNA re-replication in MCF 10a normal breast cells | Potency, µM (top dose mostly 46.1 µM), usual class: activators | MCF 10A DNA re-replication, Hoechst nuclear intensity, 48 h | hit rate 2.9% among 350,000; further: nearly all actives have a fitted effect of over 50% in size
KB-3-1 cytotox – qHTS assay for MDR1-selective chemotherapeutics: Primary screen using the parental adenocarcinoma cell KB-3-1 | KB-3-1 viability, CellTiter-Glo ATP luminescence, 72 h | hit rate 1.4% among 400,000 | Potency, µM (series often up to 46.1 µM), usual class: cytotoxic; further: nearly all actives have a fitted effect of over 60% in size
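Cells are dispensed, compounds pinned in, plates held at 37 °C for 72 h, then CellTiter-Glo is added and luminescence read after 10 minutes. Cell line: parental KB-3-1 in phenol-red-free DMEM, 10% FBS.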
HT1080NT lethal – qHTS for induction of synthetic lethality in tumor cells producing 2HG: qHTS for the HT-1080-NT fibrosarcoma cell line. HT-1080-NT fibrosarcoma viability, CellTiter-Glo ATP luminescence, 48 h. Potency, µM (top dose mostly 46.1 µM), hits mostly cytotoxic. hit rate 1.6% among 360,000;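 further: NT is the 2HG producing partner of a matched IDH1 knockdown line; nearly all actives have a fitted effect of over 55% in size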
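Toxicity toward the 2HG-producing NT line was scored as %Activity, normalised to DMSO and no-cell wells, from CellTiter-Glo luminescence after 48 hours' treatment.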
HT1080 IDH1KD tx – qHTS for induction of synthetic lethality in tumor cells producing 2HG: qHTS for the HT-1080-IDH1KD cell line | HT-1080 IDH1 knockdown viability, ATP luminescence, 48 h | Potency, µM (highest dose often 46.1 µM), most hits filed as cytotoxic | hit rate 2% among 360,000
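After a 2 h attachment period, IDH1KD HT-1080 cells took pin-transferred compound for 48 h at 37 °C; ATP-based luminescence after 10 min room-temperature reagent incubation reported viability.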
KB-V1 cytotox – qHTS assay for MDR1-selective chemotherapeutics: Primary screen using the drug-selected MDR subline cells KB-V1; AID 1347076, 2019; KB-V1 MDR cells viability, CellTiter-Glo, 72 h; Potency, µM (highest dose often 46.1 µM), usual class: cytotoxic; hit rate 3.4% among 400,000; further: nearly all actives have a fitted effect of over 60% in size
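KB-V1 cells (P-gp-expressing MDR subline of KB-3-1) in phenol-red-free DMEM with 10% FBS were exposed to library compounds over a concentration series for 72 h at 37 degrees C. Viability read by CellTiter-Glo luminescence; concentration-effect curves fitted after normalization.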
SW480 rereplic – A quantitative high throughput screen for small molecules that induce DNA re-replication in SW480 colon adenocarcinoma cells. SW480 DNA re-replication, Hoechst DNA content imaging, 48 h. Potency, µM (top dose mostly 46.1 µM), actives largely listed as activators. hit rate 1.8% among 340,000; further: nearly all actives have a fitted effect of over 55% in size
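Hoechst fluorescence of nuclei (405 nm excitation, 500-530 nm emission) measured by plate-scanning imager after 48 hr compound exposure at 37 C; re-replication scored as increased number of nuclei with elevated intensity.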
Numbers stand for hits; – = inactive; ? = inconclusive; · = not tested or not shown; [ ] = dose if it differs, or a comment. The call rests on the fitted dose curve; in most records, active means well fitted curve in the direction sought with a large enough effect; inconclusive means small, poorly fitted or top-dose-only effect, or another doubt; inactive means no such curve, though single readings can be large; an effect the other way counts as inactive or inconclusive.

SMILES | MCF10A rereplic | KB-3-1 cytotox | HT1080NT lethal | HT1080 IDH1KD tx | KB-V1 cytotox | SW480 rereplic
O=C(Cn1cnc2c(cnn2-c2ccc(F)cc2)c1=O)N1CCN(c2ccccc2F)CC1 | – | – | – | – | 3.7µM | –
COc1ccc(Cn2c(O)c(C=Nc3ccc(O)cc3)c3ccccc3c2=O)cc1 | 6.51µM | ? | – | ? | 20.6µM | ?
COc1ccc(NC(=O)COc2ccc(S(=O)(=O)NC3CCCCC3)cc2)cc1OC | · | – | · | · | – | ·
Fc1ccc(C2NC(=S)NC3=C2N2CCC3CC2)cc1 (stereo not drawn) | 13µM | – | – | – | – | –
CC(C)(C)OC(=O)N(Cc1ccccc1)Cc1cccc(OCc2cccc(NC(=O)c3ccccc3)c2)c1 | 0.29µM | – | – | – | – | –
COc1c(C)cc(C(=O)C2CCCN(C(=O)C3=C(C)OCCO3)C2)cc1C (stereo not drawn) | – | – | – | – | 21µM | –
COc1cccc(NC(=O)CCC(=O)N2Cc3ccccc3Oc3ncccc32)c1 | · | – | · | · | – | ·
Cn1c(=N)c(S(=O)(=O)c2ccc(F)cc2)cc2c(=O)n3ccccc3nc21 | – | – | – | – | – | ?
O=C(COc1ccccc1)Nc1ccc2[nH]c(=O)[nH]c2c1 | – | – | – | – | – | –
COc1ccc(-c2nn(-c3ccccc3)cc2C(=O)NCC(c2cccs2)N2CCOCC2)cc1 (stereo not drawn) | – | – | – | – | ? | –
CCOCC(=O)N1CCC(Cc2ccccc2)CC1 | – | – | – | – | – | –
COCCCN1C(=O)C(CC(=O)NCc2cccc3ccccc23)CC(C(=O)N2CCOCC2)=C1C (stereo not drawn) | · | – | – | – | – | ·
NC(=O)c1cccc(Nc2nc(C(N)Cc3ccc(C(F)(F)F)cc3)cs2)n1 (stereo not drawn) | · | ? | 7.3µM | ? | – | ·
Cc1ccc(Cn2ccsc2=NC(=O)CCl)cc1 | ? | 21µM | 1µM | 12µM | ? | –[1.84 µM]
COc1cccc(/C=N/Nc2nnc3c(n2)[nH]c2ccccc23)c1OC | – | ? | – | – | – | ?
COc1cc(/C=C(\C#N)c2ccccn2)ccc1OCc1ccccc1 | – | – | – | – | – | –
COC(=O)c1c[nH]c2c1-c1cc(C(=O)OCc3ccccc3)n(S(=O)(=O)c3ccc(C)cc3)c1C(=O)C2=O | – | 2.9µM | ? | 21µM | 5.8µM | ?
O=C(NC(c1ccc(Cl)cc1)c1cccnc1)C1CCN(CCOc2ccc(Cl)cc2Cl)CC1 (stereo not drawn) | · | – | 18µM | 18µM | – | ·
COc1ccc(C2=Nc3ccccc3N(C(=O)c3ccc4c(c3)OCO4)C2C(=O)NCc2ccccc2)cc1 (stereo not drawn) | · | 4.6µM | – | ? | ? | ·
Cc1nc(C(=O)Nc2cc(Cl)ccc2Cl)nn1-c1cc(OC(C)C)c(Cl)cc1Cl | – | – | ? | – | 15µM | –
O=C(CSc1nc2ncc(Cl)cc2[nH]1)c1c[nH]c2ccccc12 | 23µM | – | – | – | – | –
Cc1ccc(-c2nc(S(=O)(=O)c3ccc(C)cc3)c(N3CCCCC3)o2)cc1 | · | – | · | · | – | ·
COc1ccc(S(=O)(=O)N2CCCCCC2)cc1N(C)S(=O)(=O)c1ccc(C)cc1 | ? | – | – | – | 2.6µM | –
COc1ccccc1CCNC(=O)C(C)n1nc(C)c2c(C)n(-c3ccccc3)nc2c1=O (stereo not drawn) | – | – | – | – | – | –
COc1ccc(-n2ccnc(NCCc3ccc(S(N)(=O)=O)cc3)c2=O)cc1Cl | · | – | · | · | – | ·
SMILES | MCF10A rereplic | KB-3-1 cytotox | HT1080NT lethal | HT1080 IDH1KD tx | KB-V1 cytotox | SW480 rereplic
Cc1ccc(NC(=O)N2CCC(NC(=O)c3ccccc3C)CC2)cc1 | – | – | – | – | – | –
CC1CCCN(C2=NC(=O)/C(=C/c3cn(-c4ccccc4)nc3-c3cccc(S(=O)(=O)N(C)C)c3)S2)C1 (stereo not drawn) | ? | – | – | – | – | –
CCCCN(C)C(=O)C1CCCN(c2ncnc3onc(C)c23)C1 (stereo not drawn) | · | ? | · | · | – | ·
COC(=O)Cc1c(C)c2ccc3c(c2oc1=O)CN(Cc1ccccc1OC)CO3 | · | – | · | · | – | ·
COc1cc(/C=N/n2nnnc2Nc2ccccc2)cc(OC)c1OC | – | – | – | – | 2.6µM | –
CCOC(=O)c1c(C)nc2c(c1-c1cc(OC)ccc1OC)C(=O)c1ccccc1-2 | – | – | – | – | – | –
CCCC(=O)NC(c1ccc(OC)cc1)c1c(O)ccc2ccccc12 (stereo not drawn) | 3.7µM | ? | ? | ? | ? | 21µM
Cc1oc2ncnc(N3CCOCC3)c2c1C(=O)Nc1ccc(Br)cc1F | · | – | · | · | – | ·
CCc1nc2c(sc3nc4c(cc32)COC(C)(C)C4)c(=O)n1Cc1ccco1 | – | ? | ? | –[9.24 µM] | 12µM | –
O=c1c2ccccc2sc2c(CO)ccc(NCCN3CCCCC3)c12 | – | ? | – | ? | 16.4µM | ?
C#CCN(C[C@@H]1[C@@H](OC(=O)NCc2ccccc2F)[C@@H](OC(=O)NCc2ccccc2F)Cn2c(=O)ccc(=O)n21)S(=O)(=O)c1ccc(C)cc1 | · | 14.6µM | 6.51µM | 6.51µM | – | ·
CCc1ccc(CNC(=O)CCCn2ccc3cc(S(=O)(=O)N4CCCC4)ccc32)cc1 | · | 5.8µM | · | · | ? | ·
COc1ccc(CCNC(=O)C(C)n2nc(C)c3c(C)n(-c4ccc(C)cc4)nc3c2=O)c(OC)c1 (stereo not drawn) | – | – | 21µM | – | – | ?
COc1ccc(NC(=O)CSc2nc(=O)n(CCN3CCOCC3)c3c2CCCC3)c(OC)c1 | – | – | – | – | 8.2µM | –
CCOc1ccc(C(=O)Nc2ccc(NC(=O)c3ccco3)c(Cl)c2)cc1Cl | ? | ? | – | – | – | ?
CCn1c(CN2CCCCC2)nc2cc(NC(=O)c3cccc([N+](=O)[O-])c3)ccc21 | · | – | · | · | – | ·
NC(=S)N/N=C/c1ccc2ccccc2c1 | – | – | – | – | ? | –
COC(=O)c1c(NC(=O)CSc2nnnn2-c2ccccc2)sc2c1CCC(C(C)(C)C)C2 (stereo not drawn) | ? | – | – | – | 15µM | –
CC1(C)OC2C(CO)OC(n3cnc4c(=S)nc(N)[nH]c43)C2O1 (stereo not drawn) | · | ? | ? | – | ? | ·
CC(NC(=O)c1ccc(Cl)c(Cl)c1)c1ccc(-c2ccccc2)cc1 (stereo not drawn) | – | – | – | – | – | –
Cc1ccc(-c2ccccc2NC(=O)CS(=O)CC(=O)Nc2ccc(C)c(Cl)c2)o1 (stereo not drawn) | 25.9µM | – | – | 23.1µM | – | ?
C=CCOc1ccc(/C=N/O)cc1Cl | – | 12µM | – | – | – | –
O=C(N/N=C\c1c[nH]c2ccccc12)c1ccc(O)cc1 | – | – | – | – | – | –
